This is a sample that favours compounds with a hit; in the whole collection about 2.7% have one here.
HEK293 tox = qHTS of GLP-1 Receptor Inverse Agonists: Cytotox Screen | 0.13% of 410,000 active | AID 624418, 2012 | Potency, µM (doses to about 38.3 µM), for inactives: top-dose activity change, negative = inhibition, hits mostly inhibitors | HEK293 cAMP-luciferase reporter cells, luminescence, 24 h;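 also: loss of luciferase light is scored as toxicity; % is scaled to controls: 0 for no effect and ±100 for the full control effect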
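Here, cytotoxicity is scored as loss of luminescence. The MLSMR collection was tested on cells seeded in medium containing 10% Nu serum, with a 24 hr compound exposure preceded by 12 hours of culture.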
IDH1 R132H inh = qHTS for Inhibitors of mutant isocitrate dehydrogenase 1 (IDH1): qHTS; 0.093% of 390,000 active; Potency, µM (highest dose often 76.6 µM), without a hit: at the highest dose activity change, negative = inhibition, actives largely listed as inhibitors; Isocitrate dehydrogenase [NADP] cytoplasmic (Homo sapiens), O75874; IDH1-R132H enzyme, NADPH consumption, diaphorase/resazurin fluorescence; also: % is scaled to controls: 0 for no effect and ±100 for the full control effect; nearly all actives have a fitted effect of over 65% in size
Target sequence (O75874 whole entry R132H, stated change not applied): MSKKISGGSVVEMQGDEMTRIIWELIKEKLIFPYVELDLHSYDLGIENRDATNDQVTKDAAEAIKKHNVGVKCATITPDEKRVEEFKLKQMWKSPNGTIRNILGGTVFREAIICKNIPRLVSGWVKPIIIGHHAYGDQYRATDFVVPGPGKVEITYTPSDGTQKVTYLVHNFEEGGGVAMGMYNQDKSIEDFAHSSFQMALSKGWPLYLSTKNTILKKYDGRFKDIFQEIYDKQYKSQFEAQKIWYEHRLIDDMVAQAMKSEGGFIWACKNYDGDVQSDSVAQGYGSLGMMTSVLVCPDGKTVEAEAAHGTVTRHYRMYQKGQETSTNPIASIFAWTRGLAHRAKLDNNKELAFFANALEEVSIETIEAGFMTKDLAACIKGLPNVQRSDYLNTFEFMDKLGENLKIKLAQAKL
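IDH1-R132H (0.5 ug/mL dispensed) in pH 7.5 Tris buffer was preincubated 30 min with compound, then given a substrate mix of 0.016 mM NADPH and 2 mM alpha-KG for 80 min at room temperature; remaining NADPH was read by diaphorase/resazurin fluorescence.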
TrxR1 substrate = qHTS Assay for Substrates of Mammalian Selenoprotein Thioredoxin Reductase 1 (TrxR1): qHTS | Thioredoxin reductase 1, cytoplasmic (Rattus norvegicus), O89049 | purified TrxR1 substrate turnover, NADPH consumption readout | Potency, µM (titrated, usually from 114 µM), inactives show top-dose activity change, negative = substrate turnover | 0.01% of 390,000 active | AID 588456, 2011; also: % is scaled to controls: 0 for no effect and ±100 for the full control effect; nearly all actives have a fitted effect of over 50% in size
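Rat TrxR1, dispensed at 90 nM, was prereduced with 400 uM NADPH (final) for 5 min at ~22 deg C, then incubated with compound 15 min before 400 uM selenite. A first-read NADPH fluorescence drop versus no-compound background flagged substrates.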
GLP1R inv ag = qHTS of GLP-1 Receptor Inverse Agonists (Inhibition Mode); HEK293 GLP-1R CRE-luciferase, luminescence, 24 h; GLP-1R form is constitutively active; Potency, µM (doses to about 38.3 µM), for inactives: top-dose activity change, negative = inhibition, actives largely listed as inhibitors; 1.6% of 410,000 active; also: % is scaled to controls: 0 for no effect and ±100 for the full control effect; nearly all actives have a fitted effect of over 55% in size
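Constitutively active GLP-1R drives a cAMP-responsive luciferase in stably transfected HEK293 cells; test compounds are added after overnight (12 h) attachment and left 24 hr, and signal loss in luminescence marks inhibition.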
GLP-1R agonist = qHTS of GLP-1 Receptor Agonists; Potency, µM (titrated, usually from 45.6 µM), without a hit: at the highest dose activation, most hits filed as activators; Glucagon-like peptide 1 receptor (Homo sapiens), P43220; HEK293 GLP-1R CRE-luciferase, luminescence, 4-6 h; cells express a hypersensitive GLP-1R form; 0.007% of 380,000 active; also: % of control where 0% means no effect
TrxR1 inh = qHTS Assay for Inhibitors of Mammalian Selenoprotein Thioredoxin Reductase 1 (TrxR1): qHTS | Thioredoxin reductase 1, cytoplasmic (Rattus norvegicus), O89049 | recombinant rTrxR1, NADPH fluorescence consumption, selenite substrate | Potency, µM (top dose mostly 114 µM), inactives show at the highest dose activity change, negative = inhibition, actives largely listed as inhibitors | 1% of 390,000 active | AID 588453, 2011; also: % is scaled to controls: 0 for no effect and ±100 for the full control effect; nearly all actives have a fitted effect of over 65% in size
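Rat TrxR1 (90 nM in the dispensed reagent) was pre-reduced with 400 uM NADPH for 5 min at room temperature, then incubated with compound for 15 min. After 400 uM selenite was added, NADPH fluorescence (Ex 340/Em 450 nm) was followed for 8 min.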
* marks the source's active call; other numbers are inactive results; [ ] = dose if it differs, or a comment. Calls follow the shape of the dose curve; as a rule, active = well fitted curve in the direction sought with a large enough effect; inconclusive = small, poorly fitted or top-dose-only effect, or another doubt; inactive = no such curve, though single readings can be large; an effect the other way counts as inactive or inconclusive. Potency is read from the fitted curve at half-maximal effect.

For CCc1cc2c(Sc3nc4ccccc4s3)ncnc2s1 the results were HEK293 tox -28%, IDH1 R132H inh 5%, TrxR1 substrate 10%, GLP1R inv ag 3.5µM*, GLP-1R agonist 12% and TrxR1 inh -8%.
`CC(=O)c1c(C)[nH]c(C(=O)Nc2ccc(C)cn2)c1C` gave HEK293 tox -7%, IDH1 R132H inh 6%, TrxR1 substrate 7%[57.1 µM], GLP1R inv ag 5.6µM*, GLP-1R agonist -13% and TrxR1 inh 2%[57.1 µM].
`CCn1c2ccccc2c2cc(NC(=O)Cc3ccc(S(=O)(=O)N4CCOCC4)s3)ccc21` gave HEK293 tox -22%, IDH1 R132H inh -1%, TrxR1 substrate 9%[57.1 µM], GLP1R inv ag 10µM*, GLP-1R agonist -9% and TrxR1 inh 15%[57.1 µM].
Screening Cc1cc(C)cc(OCC(=O)NNC(=O)c2ccccn2)c1 returned HEK293 tox inconclusive, IDH1 R132H inh -10%, TrxR1 substrate -2%, GLP1R inv ag 13µM*, GLP-1R agonist -1% and TrxR1 inh 20%.
Screening CCN(c1ccccc1)S(=O)(=O)c1ccc(OC)c(NC(=O)Cc2ccccc2OC)c1 returned HEK293 tox -12%, IDH1 R132H inh 3%, TrxR1 substrate -1%, GLP1R inv ag 10µM*, GLP-1R agonist 4% and TrxR1 inh 18%.
For COc1ccc(C(C)NC(=O)c2ccccc2)cc1 (stereo unspecified) the results were HEK293 tox -11%, IDH1 R132H inh 0%, TrxR1 substrate 11%, GLP1R inv ag -4%, GLP-1R agonist 2% and TrxR1 inh 16%.
Screening Cc1cccc(NC(c2ccccc2F)c2ccc3ccc(C)nc3c2O)n1 (stereo unspecified) returned HEK293 tox 0%, IDH1 R132H inh -5%, TrxR1 substrate -6%[57.1 µM], GLP1R inv ag 10% and TrxR1 inh inconclusive.
Screening O=C(N/N=C/c1ccc([N+](=O)[O-])o1)c1ccc(NS(=O)(=O)c2cccs2)cc1 returned HEK293 tox -13%, IDH1 R132H inh 0%, TrxR1 substrate -3%, GLP1R inv ag -11%, GLP-1R agonist 6% and TrxR1 inh 10µM*.
Screening Cc1cc(Br)ccc1NC(=O)COC(=O)c1ccccc1OCC(N)=O returned TrxR1 substrate 5% and TrxR1 inh 11%.
`CCn1c(CN2CCN(Cc3ccc(C)cc3)C(CCO)C2)nc2ccccc21` (stereo unspecified) gave HEK293 tox -1%, IDH1 R132H inh -17%, TrxR1 substrate -2%, GLP1R inv ag 6.3µM*, GLP-1R agonist -3% and TrxR1 inh -1%.
`COCCNc1cc(N2CCN(C3CCCCC3)CC2)c2noc3c2c1C(=O)c1ccccc1-3` gave HEK293 tox -1%, IDH1 R132H inh -9%, TrxR1 substrate -4%, GLP1R inv ag 9% and TrxR1 inh 5%.
`O=C(Nc1nc2cc3c(cc2s1)OCO3)C1=COCCO1` gave HEK293 tox -8%, IDH1 R132H inh 18%, TrxR1 substrate 2%[57.1 µM], GLP1R inv ag 2.2µM*, GLP-1R agonist -15% and TrxR1 inh -5%[57.1 µM].
`O=C(CCNS(=O)(=O)c1ccc(Cl)cc1)NCCc1ccccc1` gave HEK293 tox -2%, IDH1 R132H inh -10%, GLP1R inv ag -9% and GLP-1R agonist 6%.
Screening CCN(c1ccccc1)S(=O)(=O)c1ccc(Cl)nc1 returned HEK293 tox -4%, IDH1 R132H inh 2%, TrxR1 substrate 1%, GLP1R inv ag 0%, GLP-1R agonist 1% and TrxR1 inh 19%.
`Cc1ccc(-c2noc(-c3ccc(NCc4ccco4)c([N+](=O)[O-])c3)n2)cc1` gave HEK293 tox 8%, IDH1 R132H inh 4%, TrxR1 substrate -3%, GLP1R inv ag 9% and TrxR1 inh 1%.
O=C(O)c1ccccc1NS(=O)(=O)c1ccc(NNC(=S)Nc2ccc(OC(F)F)cc2)c([N+](=O)[O-])c1 was read as HEK293 tox inconclusive, IDH1 R132H inh -13%, TrxR1 substrate -17%, GLP1R inv ag -10%, GLP-1R agonist -6% and TrxR1 inh 50µM*.
CN(C)CCCNC(=S)N1CCC(C(=O)c2ccc(Cl)cc2)CC1 was read as HEK293 tox 7%, IDH1 R132H inh 3%, GLP1R inv ag 2µM* and GLP-1R agonist 4%.
COC(=O)c1ccc(C23CC4(C2)[C@H](CN(Cc2cccnc2)[C@@H]4c2ccccc2)C3c2ccc(C(F)(F)F)cc2)cc1 (stereo partly specified) was read as HEK293 tox -21%, IDH1 R132H inh -30%, TrxR1 substrate 2%, GLP1R inv ag inconclusive, GLP-1R agonist 4% and TrxR1 inh 7%.
CCOC(=O)C1=C(C)N=c2s/c(=C3\C(=O)Nc4ccccc43)c(=O)n2C1c1ccc2c(c1)OCO2 (stereo unspecified) was read as HEK293 tox inconclusive, IDH1 R132H inh -8%, TrxR1 substrate 7%, GLP1R inv ag -12%, GLP-1R agonist 6% and TrxR1 inh inconclusive.
Screening COC(=O)C1=C(O)/C(=C\c2ccc(CNS(=O)(=O)c3ccc(Cl)cc3)o2)N=C1C returned HEK293 tox -7%, IDH1 R132H inh -5%, TrxR1 substrate -15%, GLP1R inv ag 4%, GLP-1R agonist -2% and TrxR1 inh 28µM*.
For COc1ccc(C2C=C(c3ccc(Br)cc3)Nc3nc(N4C(=O)CCC4=O)nn32)cc1 (stereo unspecified) the results were HEK293 tox 323%, IDH1 R132H inh 5%, TrxR1 substrate 31%, GLP1R inv ag 12%, GLP-1R agonist -5% and TrxR1 inh inconclusive.
Screening O=C(CCS(=O)(=O)c1ccc(Br)cc1)Nc1ccccn1 returned HEK293 tox 13%, IDH1 R132H inh -2%, TrxR1 substrate 0%, GLP1R inv ag 1%, GLP-1R agonist 4% and TrxR1 inh 45µM*.
Cc1c(C(=O)N(Cc2ccccc2)C(C)C)cnn1-c1ccccc1 was read as HEK293 tox -16%, IDH1 R132H inh 4%, TrxR1 substrate 3%, GLP1R inv ag inconclusive, GLP-1R agonist 12% and TrxR1 inh 12%.
For O=C(/C=C/c1cccs1)Nc1cccc(NC(=O)/C=C/c2cccs2)n1 the results were HEK293 tox inconclusive, IDH1 R132H inh -4%, TrxR1 substrate -3%, GLP1R inv ag 4µM*, GLP-1R agonist -17% and TrxR1 inh -14%.
